# Experimental data: PubChem BioAssay AID1326 (NMMLSC, 2008)
# The whole screen tested about 190,000 compounds, of which about 130 (0.068%) were called active. The sample holds actives, similar compounds and a random draw of the others, so the mix is not that of the screen. Values without a mark were called inactive. Cut-off read from the data, not from the text of the source: active = inhibition above about 40%; inactive = the rest.
# Molecular target: ATP-dependent translocase ABCB1 (Homo sapiens) (UniProt P08183)
# Sequence (P08183 whole entry, looked up): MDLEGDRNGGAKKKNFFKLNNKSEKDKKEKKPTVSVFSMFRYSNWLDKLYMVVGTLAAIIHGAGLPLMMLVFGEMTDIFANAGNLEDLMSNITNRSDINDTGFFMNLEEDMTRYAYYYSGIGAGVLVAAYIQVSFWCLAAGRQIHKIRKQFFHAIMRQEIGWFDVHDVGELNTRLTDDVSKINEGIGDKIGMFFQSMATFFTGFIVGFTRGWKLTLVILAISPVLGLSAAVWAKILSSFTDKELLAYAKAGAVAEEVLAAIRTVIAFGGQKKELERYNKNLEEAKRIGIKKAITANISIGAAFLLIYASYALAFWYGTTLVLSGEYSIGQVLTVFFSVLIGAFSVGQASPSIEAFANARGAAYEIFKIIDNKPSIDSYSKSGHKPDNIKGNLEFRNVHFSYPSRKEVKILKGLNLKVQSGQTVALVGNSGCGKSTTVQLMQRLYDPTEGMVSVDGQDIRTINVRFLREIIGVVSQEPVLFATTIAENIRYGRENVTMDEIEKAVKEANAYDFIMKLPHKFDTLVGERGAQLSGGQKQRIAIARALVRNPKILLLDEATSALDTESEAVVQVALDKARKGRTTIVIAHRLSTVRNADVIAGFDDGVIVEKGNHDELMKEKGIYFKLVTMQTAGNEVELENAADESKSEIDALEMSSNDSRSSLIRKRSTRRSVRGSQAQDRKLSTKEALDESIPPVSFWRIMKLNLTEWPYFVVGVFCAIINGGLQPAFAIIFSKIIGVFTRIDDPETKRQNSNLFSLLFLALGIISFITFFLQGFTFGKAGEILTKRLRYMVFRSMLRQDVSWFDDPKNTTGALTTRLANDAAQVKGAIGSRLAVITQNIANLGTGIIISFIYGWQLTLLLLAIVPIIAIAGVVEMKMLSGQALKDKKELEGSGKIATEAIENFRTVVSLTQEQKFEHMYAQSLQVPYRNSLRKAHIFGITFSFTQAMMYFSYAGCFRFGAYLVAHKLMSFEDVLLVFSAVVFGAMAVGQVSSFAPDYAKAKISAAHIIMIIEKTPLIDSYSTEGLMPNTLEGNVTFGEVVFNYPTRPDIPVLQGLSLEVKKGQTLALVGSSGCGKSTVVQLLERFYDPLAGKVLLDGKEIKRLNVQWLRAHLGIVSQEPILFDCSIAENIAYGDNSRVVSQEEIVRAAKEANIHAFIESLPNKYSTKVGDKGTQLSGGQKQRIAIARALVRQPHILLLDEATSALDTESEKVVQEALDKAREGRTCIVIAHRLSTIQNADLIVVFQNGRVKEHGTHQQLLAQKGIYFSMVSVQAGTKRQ
# Assay: ABCB1 efflux pump inhibitors, primary screen, cell-based, multiplex, flow cytometry, ABCG2 counter-screen (AID 1326);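 note: 0% = vehicle and 100% = reference inhibitor; higher value means more JC-1 retained so stronger ABCB1 efflux block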
# Conditions: CCRF-Adr cells, JC-1 efflux, at 6.6 µM, stronger effect = higher value
row,Compound,inhibition
1,COc1ccc(/C=N/Nc2ncnc3sc4c(c23)CCCC4)cc1O,-0.22%
2,O=C(O)CC(SCC(=O)Nc1ccc(Br)cc1)C(=O)O (stereo not given),-0.05%
3,CCOC(=O)NC(=O)CSc1nnc(SCCC(=O)O)s1,0.52%
4,O=C(NCCc1ccccc1)C1CCC(Cn2c(=O)c3ccccc3n(Cc3cccnc3)c2=O)CC1 (stereo not given),4.02%
5,CN(CCOc1ccccc1)Cc1nc2cc(Cl)ccc2c(=O)[nH]1,0.26%
6,O=S(=O)(Cc1ccccc1)c1nc2ccccc2n1Cc1ccccn1,1.49%
7,O=C(O)c1cccc(NC(=O)c2cc(-c3cccc(Cl)c3)nc3ccccc23)c1,-0.61%
8,CCCn1nc(NS(=O)(=O)c2ccccc2)c2cc3cc(C)ccc3nc21,0.68%
9,Cc1ccc(SCCC(=O)OCC(=O)Nc2ncc(Cl)cc2Cl)cc1,0.04%
10,COc1ccc(C2=NN(C(=O)CCC(=O)O)C(c3cccs3)C2)cc1OC (stereo not given),0.01%
11,Cc1c(C(=O)NCCCc2ccccc2)cccc1[N+](=O)[O-],0.92%
12,Cc1ccc(C)c(NS(=O)(=O)c2ccc(OCC(=O)NCc3cccnc3)cc2)c1,-0.02%
13,Cc1nn(CCOc2ccc(Br)cc2)c(C)c1[N+](=O)[O-],1.06%
14,COc1ccc(Br)cc1/C=N/Nc1ccc(Cl)c(C(=O)O)c1,-0.4%
15,COc1cccc(C(O)Cc2nc3ccccc3n2C)c1OC (stereo not given),-0.47%
16,Cc1ccc(C)c(NC(=O)CCC(=O)N/N=C2/CC(=O)CC(C)(C)C2)c1,0.24%
17,CC(=O)Nc1ccc(C(=O)CSc2nc3ccc(C)cc3[nH]2)cc1,-0.95%
18,CCOc1cnc(C(=O)NNC(=O)c2ccccc2Br)o1,-0.12%
19,O=C(CN1CCCCCC1)NCCN1C(=O)S/C(=C\c2ccccc2Cl)C1=O,0.67%
20,Cc1cc(C)cc(NC(=O)COC(=O)c2cc(C)oc2C)c1,1.39%

row,Compound,inhibition
1,COC(=O)C(C(=O)Nc1cccc(Cl)c1C)C1CCCC1 (stereo not given),-0.03%
2,COc1ccc(CN2CCNC(=O)C2CC(=O)N(C)Cc2ccccn2)cc1OC (stereo not given),0.3%
3,COc1ccc(CNC(=O)COC(=O)/C=C/c2ccc(S(=O)(=O)N3CCOCC3)cc2)cc1,-0.38%
4,O=C(C1CCCO1)N1CCN(C(=S)NC2CC2)CC1 (stereo not given),0.55%
5,CSc1ccccc1NC(=O)Cc1ccc(Br)cc1,1.94%
6,CN(C)c1nc(N)nc(Cn2nnc(-c3ccc(C(F)(F)F)cc3)n2)n1,-0.39%
7,Cc1cc(/C=C2/SC(=O)N(CC(=O)N3CCCC3)C2=O)ccc1N1CCOCC1,1.48%
8,Cc1ccccc1-c1n[nH]c(=S)n1C,-0.08%
9,Cc1ccccc1CSc1nnc(-c2ccccc2)c(=O)[nH]1,0.19%
10,COC(=O)c1ccc(COC(=O)c2cnccn2)cc1,0.17%
11,OC1CSc2nc3ccccc3n2C1 (stereo not given),-0.99%
12,CC(C)NC(=O)c1ccc(Cl)cc1Cl,-0.21%
13,c1ccc(CN=C2Nc3ccccc3CS2)nc1,0.26%
14,COc1ccc(Cl)cc1NC(=O)[C@@H]1CCCN1C(=O)c1cccs1,1.1%
15,CC(CNC(=O)c1ccc(N)cc1)NC(=O)c1ccc(N)cc1 (stereo not given),-0.82%
16,CCC(=O)/C=C1\Sc2ccccc2N1CC,0.19%
17,CCCNCc1cc(OCC)c(OCC(=O)Nc2ccccc2)cc1Br,0.07%
18,CC(C)(C)n1ncc2c(=O)n(Cc3ccc(Cl)cc3)cnc21,0.59%
19,COCCn1c(C)cc(C(=O)CSc2nc3ccccc3c(=O)n2C(C)COC)c1C (stereo not given),2.97%
20,Cc1ccc(O)c(-c2cc(C(=O)Nc3c(C)n(C)n(-c4ccccc4)c3=O)[nH]n2)c1,0.33%

row,Compound,inhibition
1,Cc1c(CCOC(=O)CC23CC4CC(CC(C)(C4)C2)C3)sc[n+]1Cc1ccc([N+](=O)[O-])cc1,53.8% (active)
2,COc1ccc2c(-c3ccccc3)cc(SCC(=O)N(C)C3CCS(=O)(=O)C3)nc2c1 (stereo not given),1.15%
3,Cc1ccc(C)c(-n2nnnc2SCC(=O)c2c(N)n(C)c(=O)n(C)c2=O)c1,-0.82%
4,CCOC(=O)c1ccc(NC(=S)Nc2cc(C)cc(C)n2)cc1,1.25%
5,O=C(N/N=C/c1ccc([N+](=O)[O-])o1)c1cccc(S(=O)(=O)N2CCOCC2)c1,1.78%
6,COc1cc2[nH]c(=S)n(Cc3ccc(F)cc3)c(=O)c2cc1OC,0.4%
7,COc1ccccc1NC(=O)CCSc1nnc(-c2ccc(O)cc2)o1,0.42%
8,CCn1c(SCC(=O)Nc2nccs2)nnc1-c1ccco1,0.22%
9,COc1cc(OC)c(C(=O)N2CCCC2)cc1OC,1.33%
10,CCC1CCCCN1S(=O)(=O)Cc1ccccc1Cl (stereo not given),2.08%
11,CC[C@H](C)[C@@H](C(=O)N1CCNCC1)n1cc([C@@H](N)Cc2ccc(O)cc2)nn1,0.31%
12,O=C(C1CC1)N1N=C2CCCCC2C1(O)C(F)(F)F (stereo not given),0.21%
13,COc1ccc(C(=O)Nc2ccc(N3CCC(C)CC3)cc2)cc1Br,1.32%
14,COc1ccc(C2OCC3(CO2)SC(=O)NC3=O)cc1OC (stereo not given),-0.28%
15,Cc1cc(C)cc(C(=O)NC(=S)Nc2ccc3[nH]c(=O)[nH]c3c2)c1,-0.17%
16,COc1ccccc1NC(=O)c1cc(Cl)nnc1Cl,1.04%
17,C/C(=N/OC(=O)c1cccc(C(F)(F)F)c1)c1cnccn1,-0.43%
18,Cc1cc(C)cc(NC(=O)N2CCCCCCC2)c1,2.76%
19,CC1=C(C)CC(C(=O)NC(C)CCc2ccccc2)C(C(=O)O)C1 (stereo not given),0.3%
20,CC(C)OCCCNC(=O)c1ccc(C2SCC(=O)N2Cc2ccco2)cc1 (stereo not given),1.04%
